Assay outcomes as filed in PubChem.
Only some compounds are listed: those with a hit (about 8.8% of all), similar ones and a draw of the others.
HT1080-NT tox: kills 2HG-producing HT-1080-NT fibrosarcoma cells; HT-1080-NT fibrosarcoma viability, CellTiter-Glo ATP luminescence, 48 h; Potency, µM (series often up to 46.1 µM), usual class: cytotoxic; actives 1.6% (n = 360,000);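 further: NT is the 2HG producing partner of a matched IDH1 knockdown line; nearly all actives have a fitted effect of over 55% in size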
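HT-1080-NT fibrosarcoma cells (2HG-overproducing), 750 cells/well in RPMI with 5% FBS, dosed after 2 h and incubated 48 h at 37C. CellTiter-Glo luminescence normalized to DMSO and no-cell wells; concentration-response curves fitted and classed.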
IL1B secr inh: inflammasome signaling inhibition, IL-1 beta readout | actives 4.7% (n = 360,000) | THP-1 LPS/ATP IL-1B secretion, AlphaLISA, 16 h; stronger effect = lower value | activity change, % at 57.5 µM; in the data active means activity change below about -50%; inconclusive means mostly about -30% to -49%
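Secreted IL-1B measured by AlphaLISA bead assay after 16 h compound exposure of THP-1 cells; compounds (final up to 57.5 uM) added 1 h before LPS (250 ng/mL) and ATP (1.25 mM) stimulation; lower signal means less secretion.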
KB-V1 MDR tox: kills drug-selected multidrug resistant KB-V1 cells | KB-V1 MDR cells viability, CellTiter-Glo, 72 h | Potency, µM (top dose mostly 46.1 µM), actives largely listed as cytotoxic | actives 3.4% (n = 400,000); further: nearly all actives have a fitted effect of over 60% in size
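Following 72 h at 37 degrees C with compound, KB-V1 cell viability was read by CellTiter-Glo luminescence, medium being phenol-red-free DMEM plus 10% FBS; concentration-response parameters came from normalized, curve-fitted qHTS data.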
HT1080 IDH1KD tx: HT-1080 IDH1 knockdown cell toxicity (counter line); Potency, µM (series often up to 46.1 µM), actives largely listed as cytotoxic; AID 686971; actives 2% (n = 360,000); HT-1080 IDH1 knockdown viability, ATP luminescence, 48 h
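Assay cells: HT-1080 with IDH1 knockdown, 750 per well, RPMI/5% FBS. Exposure: 48 h at 37 °C following 2 h pre-incubation. Read: CellTiter-Glo luminescence; fitted concentration-response, curve class assigned.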
KB-3-1 cytotox: kills parental KB-3-1 adenocarcinoma cells; KB-3-1 viability, CellTiter-Glo ATP luminescence, 72 h; Potency, µM (highest dose often 46.1 µM), usual class: cytotoxic; actives 1.4% (n = 400,000); further: nearly all actives have a fitted effect of over 60% in size
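Here the drug-naive KB-3-1 line serves as comparator for MDR sub-line selectivity; cells received compound titrations, 72 h at 37 °C, then CellTiter-Glo readout.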
Hits are given with their value; i = inactive; ? = inconclusive; nt = no result shown; [ ] = remark or other dose. Unless noted, the call rests on the fitted dose curve; in most records, active means well fitted curve in the direction sought with a large enough effect; inconclusive means small, poorly fitted or top-dose-only effect, or another doubt; inactive means no such curve, though single readings can be large; an effect the other way counts as inactive or inconclusive.

SMILES	HT1080-NT tox	IL1B secr inh	KB-V1 MDR tox	HT1080 IDH1KD tx	KB-3-1 cytotox
N#CCc1ccc(NC(=O)/C=C/c2ccc([N+](=O)[O-])o2)cc1	3.26µM	-97.8	?	2.91µM	5.17µM
COc1nc(Nc2cccc(F)c2)nc(OC)n1	i	i	6.5µM	i	?
Cc1[nH]n(-c2ccccc2)c(=O)c1/C=N/NC(=O)c1ccc(O)cc1O	?	i	?	23µM	?
CCCCC[C@@H](C)N1C[C@H](COCc2ccccc2)Oc2cc(N3CC[C@@H](N(C)C)C3)ccc2S1(=O)=O	12µM	-92	16µM	10µM	?
COc1cccc(-c2nnc(-c3ccccc3NC(=O)c3ccc(C(C)(C)C)cc3)o2)c1	i	i	i	i	i
CCCCC12CN3CC(C)(CN(C1)C3c1ccc(OCc3ccccc3)cc1)C2=O (stereo not drawn)	nt	nt	i	nt	i
COc1ccccc1NC1=C(N2CCCCC2)C(=O)c2ccccc2C1=O	4.6µM	?	i	?	2.6µM
Cc1cccc(NC(=O)c2nc[nH]c2C(=O)N2CCc3ccccc3C2)c1	i	i	i	i	?
Cc1ccc(NC(=O)CSc2nnc(C)n2-c2ccccc2)cc1	?	i	i	i	i
COc1cc(OC)cc(C(=O)N2CCN(C(=O)c3ccc(-c4ccccc4)cc3)CC2)c1	i	-68.0	?	i	i
CCc1cc(=O)oc2c(C)c(OS(C)(=O)=O)ccc12	i	i	4.1µM	i	i
COc1ccc(Nc2nc(N)nc(CSC(=S)N3CCOCC3)n2)cc1	i	i	i	i	i
COC(=O)[C@@]12C[C@@H](CC(=O)N3CCC(c4ccccc4)CC3)C(=O)N(CCc3ccc(OC)c(OC)c3)C1=CCC(C)(C)C2	i	i	?	i	i
O=C(Nc1ccccc1C(F)(F)F)c1cc2ncc(CCCl)cn2n1	i	i	i	i	i
Cc1ccc(NC(=O)COC(=O)CNC(=O)c2ccc(Br)cc2)c(C)c1	i	i	i	i	i
C=CCc1ccccc1OCC(O)CNC(C)C (stereo not drawn)	i	-70.2	i	i	i
COc1ccccc1OCCNC1CCCC1	i	i	i	i	i
COc1ccc(C(O)c2ncc(-c3cccc(C(F)(F)F)c3)[nH]2)cc1F (stereo not drawn)	i	i	i	i	i
OC[C@@H]1CN(Cc2ccc3c(c2)OCO3)C[C@H](n2cnc3c(NC4CCC4)ncnc32)O1	i	i	i	i	i
O=S1(=O)CC(O)C(N=Nc2c(O)n(Cc3ccccc3)c3ccccc23)C1 (stereo not drawn)	i	i	i	i	i
Cc1ccc2nc(N3CCC(C(=O)O)CC3)nc(-c3ccccc3)c2c1	i	i	i	i	i
CCOC(=O)C1CCN(C(=O)c2ccc(NS(=O)(=O)c3ccc(F)cc3C)cc2)CC1	i	-97	i	i	i
CS/C(N)=N/N=C/c1ccc2c(c1)OCO2	i	i	i	i	i
O=C(C[n+]1cc(-c2ccccc2)n2c1CCCCC2)c1ccc(Br)cc1	i	-77	i	i	?
CC(C)c1ccc(NC(=O)Nc2nc(CN)cs2)cc1	i	i	i	i	i
SMILES	HT1080-NT tox	IL1B secr inh	KB-V1 MDR tox	HT1080 IDH1KD tx	KB-3-1 cytotox
Cc1c(C(=O)Nc2ccc3c(c2)OCCO3)sc2ncnc(N3CCCCC3C)c12 (stereo not drawn)	i	?	?	i	18µM
O=C(NCCCN1CCOCC1)c1ccc(Sc2ccccc2Cl)c([N+](=O)[O-])c1	i	-52	13µM	i	?
COCCn1nnnc1C(c1ccc(C)cc1)N1CCN(Cc2ccc3c(c2)OCO3)CC1 (stereo not drawn)	i	i	i	i	i
Cc1nnc2c3ccccc3nc(N3CCN(c4ccccc4)CC3)n12	nt	nt	i	nt	i
CCOc1ccc(C(C)=O)cc1CSc1nc2nc(C)cc(C)n2n1	i	i	i	i	i
Cc1csc(N/N=C/c2ccccn2)n1	?	-100	?	?	?
COc1cc(C2c3cc4c(cc3OC(N3CCCC3)C2C)OCO4)cc(OC)c1O (stereo not drawn)	?	i	?	?	?
COC(=O)Nc1ccc(S(=O)(=O)N2CCCCCC2)cc1	i	i	18.4µM	?	i
CC(NC(c1ccccc1)c1ccccc1)C(=O)N1CCCc2ccccc21 (stereo not drawn)	i	i	13µM	i	18µM
Cc1oc2ccc(O)c(CN3CCN(C)CC3)c2c1C(=O)Nc1ccc(C(C)C)cc1	nt	nt	i	nt	i
CN(CC(=O)Nc1ccccc1C(F)(F)F)C(=O)COc1ncnc2ccccc12	i	i	i	i	i
Cc1cccn2c(=O)c3cc(C(=O)NCCCN4CCCC4=O)n(C)c3nc12	i	-77	i	i[9.24 µM]	i
Cc1c(C(=O)NCc2cccnc2)oc2ccc(S(=O)(=O)N3CCCCC3)cc12	?	i	?	14.1µM	?
O=C(NCCc1ccccc1)/C(=C\c1ccc([N+](=O)[O-])cc1)NC(=O)c1ccc(Br)cc1	i	i	i	i	i
CC1CN(C2CCCCC2)C(=O)NC1=O (stereo not drawn)	i	i	i	i	i
O=C1Nc2ccc(Br)cc2C1=C1CCCCC1	?	i	?	16.4µM	i
CCn1c(SCC(=O)N2CCCC2)nc2ccccc2c1=O	i	i	6.5µM	i	i
COc1cccc2c1C(=O)c1c(O)c3c(c(O)c1C2=O)C[C@@](O)(C(C)=O)C[C@@H]3O[C@H]1C[C@H](N)[C@H](O)[C@H](C)O1	0.073µM	-110	?	0.15µM	0.013µM
O=C(Nc1ncc([N+](=O)[O-])s1)c1ccc2c(c1)OCO2	14.6µM	i	?	16.4µM	23.1µM
COc1ccc(CNc2ncnc3sccc23)cc1	?	i	?	23.1µM	?
COc1ccc(S(=O)(=O)N2c3ccccc3OCC2C(C)(C)C)cc1 (stereo not drawn)	i	i	i	i	i
CN(C)S(=O)(=O)c1cccc(NC(=O)c2cccc(NS(=O)(=O)c3ccccc3)c2)c1	?	-60	?	?	12µM
COc1ccc(N(C)S(=O)(=O)c2cccc(C(=O)NC3CCCCCC3)c2)cc1	i	-54.5	?	?	i
CSCCC(NC(=O)c1ccco1)C(=O)NCCc1ccc(Cl)cc1 (stereo not drawn)	i	i	nt	i	nt
O=C(Cc1ccc(S(=O)(=O)N2CCOCC2)s1)Nc1cc(C(F)(F)F)cc(C(F)(F)F)c1	?	-60	i	?	?
SMILES	HT1080-NT tox	IL1B secr inh	KB-V1 MDR tox	HT1080 IDH1KD tx	KB-3-1 cytotox
Cc1ccc(-c2c[n+](CC(=O)Nc3ccc(C)cc3C)c3n2CCC3)cc1	i	-72.6	?	i	i
CCOc1ccc(N(CC(=O)NC2CC3CCC2C3)S(=O)(=O)c2ccccc2)cc1 (stereo not drawn)	i	i	i	i	i
COC(=O)c1ccc(-c2nc3ccccc3[nH]2)cc1	?	i	18µM	?	?
N#CC1=C(N)Oc2cc(Nc3ccccc3)ccc2C1c1ccncc1 (stereo not drawn)	?	-78.2	i	?	?
Cc1ccc(C(=O)Nc2cccc3ccccc23)o1	i	i	i	i	i
O=C1c2ccccc2NC(c2cccc(O)c2)N1c1ccccc1 (stereo not drawn)	i	i	i	i	i
